In PubChem BioAssay (Tox21) one finds Potency data, which are given here for 9 compounds.

Values joined by “and” are separate entries in the source; they are usually repeats but may differ in a detail not shown here. Identical values can stand only once. Inconclusive results are not listed. More than one record can exist for a structure, and the calls need not agree. Active and inactive are the calls of the source. Unless noted, calls follow the shape of the full dose curve.

Assay [1] concerns the target Gonadotropin-releasing hormone receptor (Homo sapiens) (UniProt P30968). The assay is described as follows: Human gonadotropin-releasing hormone receptor (GnRHR) small molecule agonists, calcium flux assay in GnRHR-HEK293 cells (AID 1920063). Also: nearly all actives have a fitted effect of over 35% in size. Summed up: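 Agonist mode: compounds at 15 concentrations, in triplicate, went onto calcium dye-loaded GnRHR-HEK293 cells. Intracellular calcium was then followed as 480/540 nm fluorescence at 1 s intervals over 3 min.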
In general terms: A change in cytosolic calcium serves as a functional read-out for many receptors and channels.

The target of assay [2] is KiSS-1 receptor (Homo sapiens) (UniProt Q969F8). The assay is described as follows: Human kisspeptin (KISS1R) small molecule agonists, calcium flux assay in KISS1R-HEK293 cells (AID 1920064; active = well fitted activation curve with a large enough effect in the repeat runs). Summed up: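 Agonist mode: intracellular calcium rise tracked at 1 s intervals over 3 min (480/540 nm) immediately after compound addition to dye-loaded KISS1R-HEK293 stable cells. Each compound tested at 15 concentrations in triplicate.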

Assay [3] can be described thus: G protein-coupled receptor (GPCR) small molecule agonists, calcium flux assay: HEK293 wild type cell line counter screen (AID 1920065). The method, boiled down: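 Calcium flux counter screen: compound added in agonist mode at 15 concentrations in triplicate to dye-loaded parental HEK293 cells. Fluorescence (480/540) read kinetically for 3 min; ATP served as positive control.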

Assay [4] can be described thus: p53 small molecule agonists, cell-based qHTS assay with human liver microsomes (AID 1963577). The method, boiled down:
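Cells carrying a p53-responsive bla reporter were rested 5 h (37 C, 5% CO2) before compound transfer. Human liver microsomes plus NADPH, 0.5 mg/mL final apiece, supplied metabolism during the 16 h 37 C exposure.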
Background: In qHTS, concentration-response curves come from the screen itself.

Assay [5] is described as follows: p53 small molecule agonists, cell-based qHTS assay with rat liver microsomes (AID 1963578). Summed up:
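Fluorescence from a beta-lactamase reporter under a p53 response element was measured after cells had been incubated 16 h at 37 C with test compound and rat liver microsomes plus NADPH (0.5 mg/mL final each).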

Assay [6] is described as follows: p53 small molecule agonists, cell-based qHTS assay with rat liver microsomes: qHTS cell viability counter screen (AID 1963580). Also: nearly all actives have a fitted effect of over 45% in size. Also: potency is read from the fitted curve at half-maximal effect. The method, boiled down: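 Counter screen for cytotoxicity under metabolic activation: rat liver microsomes and NADPH, 0.5 mg/mL final each, added with compounds to p53RE-bla HCT-116 cells; 16 h at 37 C, then ATP luminescence read.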
Assay [7] can be described thus: p53 small molecule agonists, cell-based qHTS assay: qHTS cell viability counter screen (AID 1963581). Also: nearly all actives have a fitted effect of over 45% in size. Also: potency is read from the fitted curve at half-maximal effect. Summed up: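 Counter screen read by CellTiter-Glo luminescence (ATP content, 30 min at room temperature), run in the same wells as the beta-lactamase reporter read. HCT-116 p53RE-bla cells saw compounds for 16 h at 37 C.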
Assay [8] in a line: p53 small molecule agonists, cell-based qHTS assay (AID 1963582; active = well fitted activation curve with a large enough effect in the signal ratio in the repeat runs, not every such curve was filed as active; the % refers to the signal ratio). Summed up: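 Read-out is beta-lactamase FRET fluorescence after 2 h at room temperature with LiveBLAzer B/G substrate. p53 response element-bla cells were treated 16 h at 37 C with compounds in DMSO, added 5 h after seeding.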
Assay [9] has as its target 5-hydroxytryptamine receptor 2A (Homo sapiens) (UniProt P28223). The assay is described as follows: 5-hydroxytryptamine receptor 2A (HTR2A) small molecule antagonists, cell-based qHTS assay (AID 1963586). Also: nearly all actives have a fitted effect of over 45% in size. Summed up:
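CHO cells stably expressing human HTR2A were plated for 18 h at 37 C, then loaded with calcium dye for 1 h. Compounds were preincubated 5 min at room temperature before DOI (4 nM solution) was added. Kinetic fluorescence was read for 3 min.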

The target is the same in assay [10]. The assay is described as follows: 5-hydroxytryptamine receptor 2A (HTR2A) small molecule agonists, cell-based qHTS assay (AID 1963587). Also: nearly all actives have a fitted effect of over 30% in size. Also: potency is read from the fitted curve at half-maximal effect. The method, boiled down: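 HTR2A-CHO cells, plated 18 h at 37 C/5% CO2, dye-loaded 1 h at 37 C; compounds in DMSO added by pin tool (agonist mode). Intracellular calcium flux read as kinetic fluorescence on FDSS over 2 min at 1 s intervals.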

The target in assay [11] is Muscarinic acetylcholine receptor M1 (Homo sapiens) (UniProt P11229). The assay is described as follows: Cholinergic receptor muscarinic 1 (CHRM1) small molecule antagonists, cell-based qHTS assay (AID 1963588). Also: nearly all actives have a fitted effect of over 40% in size. Also: potency is read from the fitted curve at half-maximal effect. Summed up:
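Compounds were tested at 15 concentrations in three independent runs. Dye-loaded CHRM1-CHO cells were exposed 5 min at room temperature before stimulation by acetylcholine added at 50nM. Intracellular calcium was read kinetically on FDSS for 3 min.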

Assay [12] shares this target. The assay is described as follows: Cholinergic receptor muscarinic 1 (CHRM1) small molecule agonists, cell-based qHTS assay (AID 1963589). Also: nearly all actives have a fitted effect of over 35% in size. The method, boiled down: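 Agonist-mode calcium-flux screen: compounds at 15 concentrations, three independent runs, were pin-transferred onto dye-loaded human CHRM1-CHO cells. Fluorescence was then recorded kinetically every second over minutes.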

Assay [13] is described as follows: cAMP Responsive Elements (CRE) small molecule agonists, cell-based qHTS assay (AID 1963590). The method, boiled down:
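Agonist mode: compound added to CRE-bla HEK 293T cells (2,000/well, 18 h after plating) for 3 h at 37 C/5% CO2. Reporter activity detected via FRET beta-lactamase substrate, 2 h room-temperature loading.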

Assay [14] in a line: cAMP Responsive Elements (CRE) small molecule antagonists, cell-based qHTS assay (AID 1963591; active = well fitted inhibition curve with a large enough effect in the signal ratio in the repeat runs, not every such curve was filed as active; the % refers to the signal ratio). The method, boiled down: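 Antagonist mode: compounds are added alongside the adenylyl cyclase activator NKH477 (0.25 uM final) to CRE-bla HEK293T cells for 3 h. LiveBLAzer FRET substrate, 2 h at room temperature, reports bla expression.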
In assay [15] the target is Beta-2 adrenergic receptor (Homo sapiens) (UniProt P07550). The assay is described as follows: Adrenergic beta2 receptor (ADRB2) small molecule antagonists, cell-based qHTS assay (AID 1963592). Also: series mostly up to about 92 µM; nearly all actives have a fitted effect of over 50% in size. The method, boiled down: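 Assay format: CHO-ADRB2 cells, 18-20hr seeding at 37C/5% CO2, then compound plus 1nM isoproterenol agonist mix for 0.5hr RT. Homogeneous time-resolved fluorescence cAMP detection after 1hr, expressed as 665/615 nm ratio.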

Assay [16] in a line: p53 small molecule agonists, cell-based qHTS assay with human liver microsomes: qHTS cell viability counter screen (AID 1963579). Also: nearly all actives have a fitted effect of over 45% in size. Also: potency is read from the fitted curve at half-maximal effect. The method, boiled down:
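Seed p53RE-bla cells at 4,000 per well; incubate 5 h at 37 C; add compound, human liver microsomes and NADPH; incubate 16 h at 37 C; add CellTiter-Glo; after 30 min at room temperature, read luminescence.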

In assay [17] the target is Beta-2 adrenergic receptor (Homo sapiens) (UniProt P07550). The assay is described as follows: Adrenergic beta2 receptor (ADRB2) small molecule agonists, cell-based qHTS assay (AID 1963593).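 Also: CHO cells stably overexpressing human ADRB2.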 Summed up:
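CHO cells stably over-expressing ADRB2 were plated overnight at 37C, then dosed with compounds plus a stimulation mix containing 100uM IBMX and 25uM Ro-20-1724 for 0.5hr at room temperature. cAMP was measured by HTRF competition, 1hr.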

The target of assay [18] is D(2) dopamine receptor (Homo sapiens) (UniProt P14416). The assay is described as follows: Dopamine D2 receptor (DRD2) small molecule agonists, cell-based qHTS assay (AID 1963594). Also: nearly all actives have a fitted effect of over 35% in size. Summed up:
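HEK293 cells stably expressing DRD2 were cultured 24 h at 37 C, then given Ro20-1724 (0.1 mM final) and compounds for 10 min at room temperature. NKH477 (200nM) was then added for 30 min. cAMP was read by HTRF.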

Assay [19] shares this target. The assay is described as follows: Dopamine D2 receptor (DRD2) small molecule antagonists, cell-based qHTS assay (AID 1963595; active = well fitted inhibition curve with a large enough effect in the signal ratio in the repeat runs, with a control signal flat; the % refers to the signal ratio). Summed up: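 Readout: HTRF cAMP, cAMP-d2 competing with cellular cAMP for anti-cAMP cryptate, read after 1 h. Cells: DRD2-HEK293. Conditions: 0.1 mM Ro20-1724, 12 nM quinpirole, 200 nM NKH477, 30 min RT.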
A short description of assay [20]: Nuclear factor erythroid 2-related factor 2/antioxidant responsive element (Nrf2/ARE) small molecule agonists: luciferase reporter gene qHTS assay in human keratinocytes (AID 1919969). Also: potency is read from the fitted curve at half-maximal effect; nearly all actives have a fitted effect of over 35% in size. A general note: In a reporter assay the amount or activity of a reporter protein is the signal.

Chain of Gonadotropin-releasing hormone receptor (Homo sapiens) (P30968 whole entry, looked up): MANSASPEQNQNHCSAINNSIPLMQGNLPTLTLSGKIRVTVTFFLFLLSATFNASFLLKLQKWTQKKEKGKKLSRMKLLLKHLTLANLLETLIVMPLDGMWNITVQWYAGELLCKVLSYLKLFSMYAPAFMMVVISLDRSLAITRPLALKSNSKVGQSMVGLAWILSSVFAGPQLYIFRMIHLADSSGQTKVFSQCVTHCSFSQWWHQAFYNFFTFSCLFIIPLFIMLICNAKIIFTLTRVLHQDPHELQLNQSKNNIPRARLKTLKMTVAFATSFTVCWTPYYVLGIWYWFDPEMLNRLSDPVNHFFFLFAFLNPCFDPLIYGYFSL
Chain of Muscarinic acetylcholine receptor M1 (Homo sapiens) (P11229 whole entry, looked up): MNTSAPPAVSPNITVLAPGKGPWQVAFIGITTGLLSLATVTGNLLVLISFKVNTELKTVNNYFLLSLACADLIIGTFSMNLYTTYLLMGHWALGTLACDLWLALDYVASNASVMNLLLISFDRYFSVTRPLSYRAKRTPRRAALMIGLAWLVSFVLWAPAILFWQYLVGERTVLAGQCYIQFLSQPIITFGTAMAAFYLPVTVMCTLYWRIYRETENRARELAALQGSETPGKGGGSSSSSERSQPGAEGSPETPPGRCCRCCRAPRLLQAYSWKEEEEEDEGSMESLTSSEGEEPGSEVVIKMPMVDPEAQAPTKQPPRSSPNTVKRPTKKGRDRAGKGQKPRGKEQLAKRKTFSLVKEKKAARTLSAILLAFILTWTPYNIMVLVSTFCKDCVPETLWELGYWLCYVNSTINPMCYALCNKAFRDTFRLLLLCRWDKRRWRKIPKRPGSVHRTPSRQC
Chain of KiSS-1 receptor (Homo sapiens) (Q969F8 whole entry, looked up): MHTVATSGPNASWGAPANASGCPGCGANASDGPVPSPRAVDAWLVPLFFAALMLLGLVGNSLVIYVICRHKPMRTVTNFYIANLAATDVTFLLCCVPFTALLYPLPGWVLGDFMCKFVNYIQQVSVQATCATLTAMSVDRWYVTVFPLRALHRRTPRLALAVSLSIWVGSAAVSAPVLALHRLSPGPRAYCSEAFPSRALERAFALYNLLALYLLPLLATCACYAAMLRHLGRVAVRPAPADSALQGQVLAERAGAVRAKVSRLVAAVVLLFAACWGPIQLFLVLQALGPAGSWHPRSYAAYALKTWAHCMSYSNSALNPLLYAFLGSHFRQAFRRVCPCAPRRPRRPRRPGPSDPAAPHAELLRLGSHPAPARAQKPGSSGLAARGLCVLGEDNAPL
Chain of D(2) dopamine receptor (Homo sapiens) (P14416 whole entry, looked up): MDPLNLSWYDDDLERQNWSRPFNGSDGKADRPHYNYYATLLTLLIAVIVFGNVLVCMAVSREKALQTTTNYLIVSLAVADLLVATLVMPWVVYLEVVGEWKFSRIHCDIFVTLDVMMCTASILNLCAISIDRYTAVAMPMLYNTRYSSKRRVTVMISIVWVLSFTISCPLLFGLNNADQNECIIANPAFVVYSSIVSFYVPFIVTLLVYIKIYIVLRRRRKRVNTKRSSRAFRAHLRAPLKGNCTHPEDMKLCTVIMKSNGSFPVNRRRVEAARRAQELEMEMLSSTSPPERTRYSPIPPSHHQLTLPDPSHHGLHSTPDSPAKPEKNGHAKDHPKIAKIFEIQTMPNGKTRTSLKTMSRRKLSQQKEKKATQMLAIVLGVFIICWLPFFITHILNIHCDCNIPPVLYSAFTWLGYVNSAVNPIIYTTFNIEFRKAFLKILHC
Chain of 5-hydroxytryptamine receptor 2A (Homo sapiens) (P28223 whole entry, looked up): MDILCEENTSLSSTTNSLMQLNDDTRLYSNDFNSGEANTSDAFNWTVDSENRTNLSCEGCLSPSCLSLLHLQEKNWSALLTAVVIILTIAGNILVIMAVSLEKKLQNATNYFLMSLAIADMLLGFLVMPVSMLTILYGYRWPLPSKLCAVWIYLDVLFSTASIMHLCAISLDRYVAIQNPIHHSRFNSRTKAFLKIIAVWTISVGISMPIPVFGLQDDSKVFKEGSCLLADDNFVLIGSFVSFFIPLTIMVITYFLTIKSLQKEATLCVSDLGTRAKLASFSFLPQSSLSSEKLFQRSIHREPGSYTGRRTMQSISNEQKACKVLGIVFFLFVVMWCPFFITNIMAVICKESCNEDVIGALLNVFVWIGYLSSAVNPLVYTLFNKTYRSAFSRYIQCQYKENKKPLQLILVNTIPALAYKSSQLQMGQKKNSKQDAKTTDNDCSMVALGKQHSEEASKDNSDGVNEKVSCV
Chain of Beta-2 adrenergic receptor (Homo sapiens) (P07550 whole entry, looked up): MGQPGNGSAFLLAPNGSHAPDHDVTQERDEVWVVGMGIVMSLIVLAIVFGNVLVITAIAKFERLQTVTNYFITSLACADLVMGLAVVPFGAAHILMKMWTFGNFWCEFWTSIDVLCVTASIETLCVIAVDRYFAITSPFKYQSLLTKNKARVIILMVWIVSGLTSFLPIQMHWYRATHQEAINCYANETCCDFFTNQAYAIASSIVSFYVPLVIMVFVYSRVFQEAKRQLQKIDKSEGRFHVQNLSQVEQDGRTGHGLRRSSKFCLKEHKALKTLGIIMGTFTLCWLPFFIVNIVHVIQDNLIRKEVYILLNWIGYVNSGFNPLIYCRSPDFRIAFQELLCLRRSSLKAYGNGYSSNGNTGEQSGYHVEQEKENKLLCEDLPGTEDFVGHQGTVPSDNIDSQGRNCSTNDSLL

Regarding `[O-][Cl+2]([O-])O`, the Potency entry in [1], in assay [2], in [3], in assay [4], in assay [5] and in assay [6] was “inactive” throughout. Further, the Potency entry in assay [7], in [8], in assay [9], in assay [10], in [11] and in [12] was “inactive” each time. Further, the Potency entry in assay [13], in [14] and in [15] was “inactive” in each case.

Take `CN(C)c1ccc(N=O)cc1`: the Potency entry in assay [1], in assay [2], in assay [3], in assay [4], in assay [16] and in assay [7] was “inactive” each time. Further, the Potency entry in assay [10], in [11] and in [12] was “inactive” each time.

Consider `COc1ccccc1OC`, for which the Potency result in [1], in assay [2], in assay [3], in assay [4], in assay [5] and in assay [16] was “inactive” throughout. Moreover, the Potency result in assay [7], in assay [9], in [10], in [11], in assay [12] and in assay [13] was “inactive” throughout. Also, the Potency entry in assay [14], in [17], in assay [18] and in assay [19] was “inactive” in each case.

For the compound `CC(C)N(C(=O)CCl)c1ccccc1`, the Potency entry in assay [1], in [2], in [3], in [16], in assay [7] and in assay [9] was “inactive” each time. The Potency result in assay [10], in assay [11], in assay [12], in [15], in assay [17] and in assay [18] was “inactive” each time. Further, the Potency result in assay [19] was “inactive”.

For the compound `CC(C)(O)C(Cl)(Cl)Cl`, the Potency result in [1], in [2], in [3], in assay [4], in assay [5] and in assay [6] was “inactive” each time. The Potency result in assay [7], in assay [9], in [10], in [11], in assay [12] and in assay [13] was “inactive” in each case. The Potency entry in [14], in assay [15] and in [18] was “inactive” each time.

Turning to `S=c1[nH]c2ccccc2[nH]1`, the Potency result in [1], in [2], in assay [3], in assay [5], in assay [16] and in assay [7] was “inactive” in each case. Further, the Potency result in assay [8], in assay [9], in [10], in assay [11], in assay [12] and in assay [13] was “inactive” each time. In addition, the Potency result in [14], in assay [15] and in assay [19] was “inactive” in each case.

Regarding `CCc1cccc(C)c1N(C(=O)CCl)C(C)COC` (centres undefined), the Potency in assay [20] was 57.6 µM (active). Besides, the Potency entry in assay [1], in [2], in assay [3], in assay [4], in assay [5] and in assay [16] was “inactive” each time. The Potency entry in assay [6], in [7], in assay [8], in assay [9], in assay [10] and in assay [11] was “inactive” each time. The Potency result in assay [12], in assay [13], in [14], in [15], in assay [17] and in [18] was “inactive” each time. Further, the Potency result in assay [19] is “inactive”.

As for `N#CC(c1ccccc1)c1ccccc1`, the Potency result in assay [1], in assay [3], in [4], in [5], in assay [16] and in [6] was “inactive” each time. The Potency result in assay [7], in assay [9], in assay [10], in assay [11], in [12] and in assay [13] was “inactive” throughout. The Potency result in assay [15], in [17], in assay [18] and in [19] was “inactive” each time.

Consider `CCOP(=O)(O)OCC` (tested in a mixture with another compound), for which the Potency result in assay [1], in assay [3], in assay [9], in assay [12], in assay [13] and in [14] was “inactive” in each case. The Potency entry in assay [15], in [17], in [18] and in assay [19] was “inactive” throughout. The Potency result in [16] is “inactive and 36.1 µM (active)”; in [6], “inactive and 36.1 µM (active)”; in assay [7], “inactive and 28.6 µM (active)”; in assay [10] it was “inactive and 19.3 µM (active)”; in assay [11], “inactive and 1.48 µM (active)”.
